# Screens deposited in PubChem by National Center for Advancing Translational Sciences (NCATS).
# Most compounds without a hit are left out; they make up all but 7.3% or so of the library.
# AmpC inh no detg – blocks E. coli AmpC beta-lactamase in detergent-free assay. P00811. AmpC nitrocefin hydrolysis, absorbance 480 nm, 0.0001% Triton. Potency, µM (titrated, usually from 57.1 µM), inactives show top-dose activity change, negative = inhibition, most hits filed as inhibitors. 330,000 compounds, 0.52% hits. AID 485341;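 note: potency is the fitted concentration of half-maximal effect; plate controls were no compound for no effect and no enzyme for full effect; nearly all actives have a fitted effect of over 20% in size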
# Target sequence (P00811 whole entry, looked up): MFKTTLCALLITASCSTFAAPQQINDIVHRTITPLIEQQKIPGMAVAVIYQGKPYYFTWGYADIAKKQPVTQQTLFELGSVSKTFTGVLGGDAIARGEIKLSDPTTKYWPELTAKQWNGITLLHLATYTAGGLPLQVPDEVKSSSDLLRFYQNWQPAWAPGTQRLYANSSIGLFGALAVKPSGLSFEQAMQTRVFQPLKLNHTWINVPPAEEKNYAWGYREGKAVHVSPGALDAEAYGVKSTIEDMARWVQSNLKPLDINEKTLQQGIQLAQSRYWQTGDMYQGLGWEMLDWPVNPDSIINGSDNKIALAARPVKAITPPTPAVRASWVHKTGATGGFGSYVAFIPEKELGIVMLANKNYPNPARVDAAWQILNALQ
#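 20 mM phosphate pH 7.0 + 0.01% (detergent screen) or 0.0001% Triton X-100; 5.3 nM AmpC reagent; cpd preinc 15 min RT; nitrocefin (800 uM stock) to start; A480 q20 s × 4 min; Activity was normalised to no-enzyme and no-compound control wells.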
# HCV inh – HCV inhibition; Huh7.5.1 HCVcc-Cre infection, luciferase reporter, 44 h; Potency, µM (doses to about 41.8 µM), without a hit: at the highest dose activity change, negative = inhibition, hits mostly inhibitors; 340,000 compounds, 3.4% hits; AID 651820; note: potency is the fitted concentration of half-maximal effect
#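 Infectious HCVcc-Cre (~0.5 moi) was added to cells just after compound, with cells seeded 4 h earlier at 1,000 per well. Luciferase activity after 44 h culture reported infection; substrate was incubated 15 min at room temperature before reading.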
# AmpC inh detg – blocks E. coli AmpC beta-lactamase in detergent assay. Potency, µM (doses to about 114 µM), inactives show at the highest dose activity change, negative = inhibition, most hits filed as inhibitors. AmpC hydrolysis of nitrocefin, absorbance 480 nm, 0.01% Triton. 370,000 compounds, 0.041% hits. AID 485294;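 note: potency is the fitted concentration of half-maximal effect; 0% = no-compound wells and -100% = no-enzyme wells; nearly all actives have a fitted effect of over 25% in size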
#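 20 mM phosphate pH 7.0 + 0.01% (detergent screen) or 0.0001% Triton X-100; 5.3 nM AmpC reagent; cpd preinc 15 min RT; nitrocefin (800 uM stock) to start; A480 q20 s × 4 min; Activity was normalised to no-enzyme and no-compound control wells.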
# HCMV antiviral – inhibitors of human cytomegalovirus | HFF cells, HCMV-luciferase reporter, 72 h; stronger effect = lower value | activity change, negative = inhibition, % at 57.5 µM | 410,000 compounds, 4.5% hits; in the data active = activity change below about -60%; inconclusive = no clear call, values can overlap the other calls; inactive = above about -39%
#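 Steps: HFFs plated, 16 h 37C; compounds added; HCMV-luciferase added to MOI 1 PFU/cell; 72 h 37C; OneGlo reagent, 5 min room temperature; luminescence read, normalized to controls.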
# FMDV inh – antivirals against foot and mouth disease virus | FMDV antiviral cell-based qHTS | Potency, µM (highest dose often 57.9 µM), inactives show at the top dose activity change, negative = inhibition, hits mostly inhibitors | 410,000 compounds, 1.2% hits | AID 1159524; calls by dose curve; tested in HEK293T cells; note: read-out not given here; potency is the fitted concentration of half-maximal effect; nearly all actives have a fitted effect of over 45% in size
# * hit, by the source's call; ? = inconclusive; . = no result given. Unless noted, calls come from the whole dose curve; as a rule, active = well fitted curve in the direction sought with a large enough effect; inconclusive = small, poorly fitted or top-dose-only effect, or another doubt; inactive = no such curve, though single readings can be large; an effect the other way counts as inactive or inconclusive. Unless noted, % is set by controls: 0 for no effect and ±100 for the full control effect.
SMILES,AmpC inh no detg,HCV inh,AmpC inh detg,HCMV antiviral,FMDV inh
O=C(Nc1cccc(C(F)(F)F)c1)c1cnn(-c2cccc(F)c2)c1C1CCNCC1,.,.,9.3%,-76.9*,-17.6%
COc1ccc(Br)cc1/C=N/Nc1ccccn1,-24.0%,11.2µM*,-12.2%,60.2,-12.0%
COc1ccc(Nc2cc(C)c3cc([N+](=O)[O-])ccc3n2)cc1,-16.1%,?,-6.4%,-38.8,-3.4%
Cc1ccc(-n2c(=O)[nH]cc(C(=O)N3CCc4ccccc43)c2=O)cc1C,10µM*,?,?,125.2,-11.0%
COc1ccc(C(=O)C[n+]2ccc3c(c2)nc(-c2ccccc2)n3C)cc1,-15.6%,0.8%,-11.3%,-90.8*,-27.4%
CCCCOc1ncnc2c1[nH]c1ccc(F)cc12,-23.4%,2.82µM*,-5.9%,-94.3*,.
Cc1ccc(NC(=O)c2c(C)oc3ccc(O)c(CN(C)Cc4ccccc4)c23)c(C)c1,.,.,-1.7%,-66.8*,-23.4%
Cc1cccc(NC(=O)COc2cccc3c(=O)n(C)ccc23)c1C,.,.,0.1%,-6.8,?
COc1ccc(OC)c(Nc2cc(C(=O)NCCCN3CCOCC3)c3ccccc3n2)c1,155.7%,?,-5.0%,-15.5,-19.0%
Cc1ccc(C(=O)Nc2ccc(C(=O)/C=C/c3cccs3)cc2)cc1,-34.5%,-16.3%,-4.9%,0.8,34.2%
COCCCN(CC(=O)Nc1ccc(N2CCOCC2)cc1)S(=O)(=O)c1ccc(Cl)cc1,66.6%,-12.9%,-3.8%,-38.8,-8.1%
Cc1c(C(=O)NCCc2cccnc2)cnn1-c1ncc2c(n1)-c1ccccc1CC2,.,.,.,.,-10.1%
O=C(COC(=O)c1cc([N+](=O)[O-])ccc1N1CCOCC1)Nc1ncc(Cl)cc1Cl,-16.2%,?,-12.1%,15.8,-13.3%
O=S(=O)(NCc1ccccc1)c1ccc(S(=O)(=O)NCC2CCCO2)cc1 (stereo not drawn),2.9%,4.2%,8.5%,3.7,45.0%
COc1cccc(NC(=O)N2CCCC2C(=O)NC23CC4CC(CC(C4)C2)C3)c1 (stereo not drawn),1.8%,13.9%,0.2%,-34.3,2.2%
Cc1nnsc1C(=O)N1CCN(c2cc(C(F)(F)F)ccn2)CC1,-5.0%,12.4%,1.7%,3.7,-9.3%
CSc1ccc(CNCc2c(C(=O)O)c(C)n(Cc3ccc(F)cc3Cl)c2C)cc1,.,.,23.2%,10.7,-1.7%
COc1cc(/C=N/Nc2snc(SC)c2C#N)cc(OC)c1OC,-33.8%,?,1.3%,-86.4*,?
CNc1ccccc1C(C)(C)c1cc(-c2cc(C)cc(C)c2)no1,-24.6%,?,-4.4%,4.1,0.0%
C=CCOc1c(Cl)cc(C2NC(=O)NC(C)=C2C(=O)OC)cc1Cl (stereo not drawn),-13.6%,11.2µM*,-2.4%,-19.5,.
Cc1nn(C)cc1CN1CCCC(C(=O)c2ccc(-c3ccccc3)c(F)c2)C1 (stereo not drawn),141.3%,10µM*,-2.2%,?,-8.7%
C[C@H](CO)N1C[C@H](C)[C@@H](CN(C)Cc2ccc(Oc3ccccc3)cc2)Oc2c(NC(=O)C3CC3)cccc2C1=O,204.4%,15.8µM*,.,-31.5,-13.9%
COc1cc(COc2ccc3c(C)c(Cc4ccccc4)c(=O)oc3c2)cc(OC)c1OC,-27.4%,?,-14.0%,25.9,?
O=C(NCc1ccc(F)cc1)c1ccc2c(Cl)c3c(nc2c1)CCCC3,.,.,-11.2%,-72.9*,-19.1%
COc1cc(NC(=O)CCn2cnc3ccccc3c2=O)cc(OC)c1,.,.,2.2%,17.0,-13.8%
SMILES,AmpC inh no detg,HCV inh,AmpC inh detg,HCMV antiviral,FMDV inh
CCOC(=O)C1(CCCc2ccccc2)CCN(Cc2nccn2CC)CC1,139.0%,10µM*,5.8%,?,?
COc1ccc(CNC(=O)CN(Cc2ccccc2)S(=O)(=O)c2ccc(Cl)cc2)cc1,-2.9%,10µM*,-0.4%,-17.2,?
COc1ccc(CNC(=O)c2ccc3c(Cl)c4c(nc3c2)CCCC4)c(OC)c1,.,.,2.3%,?,-20.7%
COc1ccc(CCN2C(=O)CC(Cc3ccc(C)cc3)C2=O)cc1OC (stereo not drawn),65.2%,-1.2%,5.2%,-63.9*,-13.2%
O=C(/C=C/NNC(=O)c1ccccc1)c1ccc([N+](=O)[O-])cc1,-26.8%,3.55µM*,15.3%,-98.1*,-9.5%
CC1CCCN(C(=O)CN(C)S(=O)(=O)c2cccc3nsnc23)C1 (stereo not drawn),-1.8%,10.5%,0.4%,?,-0.2%
CCn1nc(C(=O)NNC(=O)c2ccccc2OCc2c(C)noc2C)c2ccccc2c1=O,57.4%,?,-2.6%,-82.8*,-27.8%
Cc1cccc(OCc2nc(C#N)c(NCCN(C)C)o2)c1,2.24µM*,-10.8%,2.4%,8.0,-14.5%
Cc1cc(C)cc(NC(=S)/N=C(\N)Nc2nc(C)c3ccccc3n2)c1,-24.1%,?,-5.1%,-79.1*,?
COc1ccc(-c2nn(-c3ccccc3)cc2/C=N/Nc2cccc(C(=O)O)c2)cc1,-43.7%,-32.5%,-1.8%,-61.0*,49.2%
Nc1cc(C(=O)OCC(=O)Nc2cccc(S(=O)(=O)N3CCOCC3)c2)ccc1Cl,-26.4%,-19.0%,.,-1.6,-15.4%
O=S(=O)(c1ccc(Br)cc1)c1nnn2c1nc(NCCc1ccccc1)c1sccc12,.,.,15.8%,25.4,-33.1%
O=C(/C=C/c1ccco1)Nc1ccc(S(=O)(=O)N2CCOCC2)cc1,-38.4%,3.55µM*,2.4%,-18.3,4.7%
CCN(C(=O)c1ccc(=O)n(C)n1)c1c(N)n(Cc2ccccc2)c(=O)[nH]c1=O,-7.3%,-15.1%,.,-76.6*,-11.4%
CCOc1ccc(Oc2nc(NC)nc(N3CCOCC3)n2)nn1,.,.,8.9%,65.7,-8.2%
Cc1cc(C)c(C)c(S(=O)(=O)N2CCN(c3ccc(O)cc3)CC2)c1C,-30.3%,9.4%,0.2%,-32.0,17.7%
CCOc1ccc2[nH]c3c(NCCc4ccc(OC)c(OC)c4)ncnc3c2c1,71.1%,12.6µM*,3.5%,-66.1*,-20.1%
Cc1nn2c(=O)cc(COC(=O)c3ccc(NC(=O)COc4ccc(Cl)cc4)cc3)nc2s1,.,.,5.1%,-84.3*,15.8µM*
Cc1ccc(C)c(S(=O)(=O)N2CCN(c3nc(-c4cccnc4)nc4ccccc34)CC2)c1,-14.5%,11.2µM*,7.9%,19.7,?
O=C(CCCc1nc(-c2ccc(Cl)cc2)no1)NC1CCCC1,31.1%,?,-7.7%,-83.7*,?
